In assay [1] the test system is Wnt5a (protein binding on small-molecule microarray). Put plainly: Wnt5a binders on small-molecule microarray, primary screen, biophysical, 635/667 nm fluorescence (AID 1142).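 Further: fluorescence read at 667 nm with signal to noise per printed feature.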 To be noted: 635 nm fluorescence, higher = more signal.
A short description of assay [2]: cell viability in Huh7 cells, primary screen, cytotoxicity control for HCV replication inhibitor project, CellTiter-Glo luminescence, basal, 48 h (AID 1143).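 Further: Huh7 hepatoma cells carrying a hepatitis C replication reporter with no stimulus; test concentration not given here.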 To be noted: Huh7 HCV replicon, higher = more signal, called active from +8 up or from −8 down.
Assay [3] can be described thus: P. aeruginosa biofilm formation inhibitors, primary screen, PAO1 strain, BacTiter-Glo luminescence, LB-PBS (AID 1144). To be noted: 12 h, higher = more signal.
Assay [4] is described as follows: CREB reporter modulators without forskolin, primary screen, cell-based, PC12, CRE-LacZ reporter, unstimulated (AID 1145). To be noted: no forskolin, luminescence, 4.5 h, higher = more signal, called active from +8 up or from −8 down.
A short description of assay [5]: CREB reporter modulators under forskolin, primary screen, cell-based, PC12, CRE-LacZ reporter, forskolin-stimulated (AID 1146).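 Further: PC12 cells with 6xCRE LacZ reporter stimulated by forskolin 10 µM; beta-galactosidase reporter signal reflecting CREB driven transcription.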 To be noted: luminescence, 4.5 h, higher = more signal, called active from +8 up or from −8 down.
Assay [6] addresses Streptavidin (Streptomyces avidinii) (UniProt P22629). Put plainly: streptavidin binders on small-molecule microarray, primary screen, artefact control for SMM compound annotation, biophysical, 635/667 nm fluorescence (AID 1147).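 Further: signal reflects streptavidin binding to arrayed compounds as a control protein.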 To be noted: streptavidin binding, higher = more signal.
Assay [7] can be described thus: small-molecule binders of probe aInhba, primary screen, biochemical, small-molecule microarray, 635/667 nm fluorescence (AID 1148).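 Further: score merges 667nm spot fluorescence with signal-to-noise for antibody binding to printed compounds.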 To be noted: higher = more signal.
The target of assay [8] is Torsin-1A (Homo sapiens) (UniProt O14656). Put plainly: torsin A binders from cell lysate, primary screen, small-molecule microarray, wild-type, 635/667 nm (AID 1149). To be noted: COS7 hTOR1A-WT lysate, 635 nm fluorescence, higher = more signal.
Assay [9] has the same target. Put plainly: small-molecule binders of mutant TOR1A in lysate, primary screen, cell lysate, small-molecule microarray, COS7 lysate, 635/667 nm fluorescence (AID 1150).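 Further: score pools 667 nm emission and signal to noise measuring lysate protein binding.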 To be noted: COS7 hTOR1A mutant lysate, 635 nm fluorescence, higher = more signal.
Assay [10] relates to Sonic hedgehog protein (Shh). Put plainly: small-molecule binders of Shh protein, primary screen, biochemical, small-molecule microarray, 635/667 nm fluorescence (AID 1151).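 Further: Shh protein binding to compounds spotted on small-molecule microarray slides; score combines spot fluorescence intensity with signal-to-noise across triplicate slides.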 To be noted: small-molecule microarray binding, 635 nm fluorescence; higher = more signal.
A short description of assay [11]: E. coli DRC41 culture turbidity changes, primary screen, E. coli filamentation inducer project, strain DRC41, OD650, 48 h (AID 1152).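 Further: E. coli MC1000 strain DRC41 lacking acrAB efflux pump and sulA.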 To be noted: E. coli DRC41 (acrAB sulA), higher = more signal, called active from +8 up or from −8 down.
Assay [12] in a line: small-molecule binders of probe aLefty1, primary screen, biochemical, small-molecule microarray, 635/667 nm fluorescence (AID 1153).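 Further: score merges spot fluorescence with signal-to-noise ratio from the scanned slide images.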 To be noted: higher = more signal.
A short description of assay [13]: PSAC antagonists in infected red cells, primary screen, cell-based, P. falciparum Indochina, OD700, 1 h (AID 1154). To be noted: P. falciparum Indochina infected RBC osmotic lysis, higher = more signal, called active from +8 up or from −8 down.
Assay [14] is described as follows: PSAC antagonists in infected red cells, primary screen, cell-based, P. falciparum Indochina, OD700, 2 h (AID 1155).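 Further: lysis reports solute entry through the parasite surface anion channel PSAC; channel blockers reduce lysis of infected cells.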 To be noted: P. falciparum Indochina infected erythrocytes, osmotic lysis OD700; higher = more signal, called active from +8 up or from −8 down.
The nature of assay [15]: osmotic lysis modulators in infected erythrocytes, primary screen, PSAC antagonist project, cell-based, P. falciparum Indochina, OD700, 3 h (AID 1156). To be noted: higher = more signal, called active from +8 up or from −8 down.
Assay [16] can be described thus: PSAC antagonists in infected red cells, primary screen, cell-based, P. falciparum Indochina, OD700, 18 h (AID 1157). To be noted: P. falciparum Indochina infected erythrocytes, osmotic lysis OD700, 18 h; higher = more signal, called active from +8 up or from −8 down.
Assay [17] is described as follows: modulators of S6 phosphorylation in cells, primary screen, cell-based, A549, cytoblot, luminescence, serum-stimulated (AID 1158).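 Further: serum-stimulated A549 lung adenocarcinoma cells; signal is phosphorylated S6 detected by cytoblot immunostaining with HRP secondary.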 To be noted: A549 phospho-S6 cytoblot, 5 h, higher = more signal.
Assay [18] deals with NADPH oxidase 2 (Homo sapiens) (UniProt P04839). Put plainly: NOX2-dependent H2O2 signal modulators, primary screen, NOX inhibitor project, cell-based, HEK293-NOX2, PMA-stimulated, Amplex Red fluorescence (AID 1159). Further: test concentration not given here. To be noted: 45 min, higher = more signal, called active from +8 up or from −8 down.
Assay [19] deals with NADPH oxidase 4 (Homo sapiens) (UniProt Q9NPH5). Put plainly: NOX4-dependent H2O2 signal modulators, primary screen, NOX inhibitor project, cell-based, HEK293-NOX4, tetracycline-induced, Amplex Red fluorescence (AID 1160). To be noted: 45 min, higher = more signal, called active from +8 up or from −8 down.
The target in assay [20] is NADPH oxidase 5 (Homo sapiens) (UniProt Q96PH1). Put plainly: NOX5-dependent H2O2 signal modulators, primary screen, NOX inhibitor project, cell-based, HEK293-NOX5, Amplex Red fluorescence (AID 1161). To be noted: HEK293-NOX5, ionomycin, 45 min, higher = more signal.

Active and inactive are the calls of the source. Unless noted, how the calls were made is not given here.

Chain of Torsin-1A (Homo sapiens) (O14656 whole entry, looked up): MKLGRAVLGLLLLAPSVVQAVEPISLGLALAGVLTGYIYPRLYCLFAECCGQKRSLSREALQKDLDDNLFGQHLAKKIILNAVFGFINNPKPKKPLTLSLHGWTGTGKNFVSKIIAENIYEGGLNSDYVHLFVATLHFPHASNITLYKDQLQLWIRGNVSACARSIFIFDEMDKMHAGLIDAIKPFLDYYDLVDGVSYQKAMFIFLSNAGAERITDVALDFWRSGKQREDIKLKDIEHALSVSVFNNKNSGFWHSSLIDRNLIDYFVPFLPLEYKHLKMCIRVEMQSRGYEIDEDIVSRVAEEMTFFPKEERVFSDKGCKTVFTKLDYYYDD
Chain of NADPH oxidase 4 (Homo sapiens) (Q9NPH5 whole entry, looked up): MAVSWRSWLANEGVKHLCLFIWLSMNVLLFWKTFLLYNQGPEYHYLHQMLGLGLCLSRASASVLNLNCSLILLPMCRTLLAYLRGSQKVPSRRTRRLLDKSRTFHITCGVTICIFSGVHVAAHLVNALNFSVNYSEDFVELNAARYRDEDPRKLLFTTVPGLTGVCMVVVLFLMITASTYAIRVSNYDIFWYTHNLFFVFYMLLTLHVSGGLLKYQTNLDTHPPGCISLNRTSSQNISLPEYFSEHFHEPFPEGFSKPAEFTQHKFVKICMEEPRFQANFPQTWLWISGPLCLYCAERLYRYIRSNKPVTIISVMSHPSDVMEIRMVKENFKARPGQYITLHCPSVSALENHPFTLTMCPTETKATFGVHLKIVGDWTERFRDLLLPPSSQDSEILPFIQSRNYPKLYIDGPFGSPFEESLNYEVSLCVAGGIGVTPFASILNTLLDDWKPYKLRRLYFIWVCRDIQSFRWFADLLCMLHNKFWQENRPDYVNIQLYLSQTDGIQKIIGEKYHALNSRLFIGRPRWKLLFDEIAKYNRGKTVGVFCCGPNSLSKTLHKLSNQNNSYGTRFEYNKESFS
Chain of Streptavidin (Streptomyces avidinii) (P22629 whole entry, looked up): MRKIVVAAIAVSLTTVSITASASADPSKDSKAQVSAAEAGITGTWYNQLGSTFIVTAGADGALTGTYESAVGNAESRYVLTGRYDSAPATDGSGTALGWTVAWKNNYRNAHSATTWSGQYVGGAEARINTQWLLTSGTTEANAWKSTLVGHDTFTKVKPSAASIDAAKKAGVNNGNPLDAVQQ
Chain of NADPH oxidase 2 (Homo sapiens) (P04839 whole entry, looked up): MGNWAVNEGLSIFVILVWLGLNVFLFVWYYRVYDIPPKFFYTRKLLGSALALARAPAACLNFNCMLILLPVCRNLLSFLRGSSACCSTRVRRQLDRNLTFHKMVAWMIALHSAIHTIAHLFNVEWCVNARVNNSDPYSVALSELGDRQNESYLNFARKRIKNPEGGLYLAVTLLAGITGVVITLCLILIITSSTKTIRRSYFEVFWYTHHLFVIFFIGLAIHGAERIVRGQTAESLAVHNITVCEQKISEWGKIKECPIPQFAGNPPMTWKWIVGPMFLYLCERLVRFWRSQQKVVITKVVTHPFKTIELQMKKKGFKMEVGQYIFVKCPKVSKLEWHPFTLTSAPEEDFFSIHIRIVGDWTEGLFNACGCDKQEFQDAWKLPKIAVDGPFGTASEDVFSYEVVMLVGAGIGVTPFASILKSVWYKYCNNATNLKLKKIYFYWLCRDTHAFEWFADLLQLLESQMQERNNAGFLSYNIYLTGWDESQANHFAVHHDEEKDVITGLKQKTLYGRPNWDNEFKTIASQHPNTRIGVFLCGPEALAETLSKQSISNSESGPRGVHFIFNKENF
Chain of NADPH oxidase 5 (Homo sapiens) (Q96PH1 whole entry, looked up): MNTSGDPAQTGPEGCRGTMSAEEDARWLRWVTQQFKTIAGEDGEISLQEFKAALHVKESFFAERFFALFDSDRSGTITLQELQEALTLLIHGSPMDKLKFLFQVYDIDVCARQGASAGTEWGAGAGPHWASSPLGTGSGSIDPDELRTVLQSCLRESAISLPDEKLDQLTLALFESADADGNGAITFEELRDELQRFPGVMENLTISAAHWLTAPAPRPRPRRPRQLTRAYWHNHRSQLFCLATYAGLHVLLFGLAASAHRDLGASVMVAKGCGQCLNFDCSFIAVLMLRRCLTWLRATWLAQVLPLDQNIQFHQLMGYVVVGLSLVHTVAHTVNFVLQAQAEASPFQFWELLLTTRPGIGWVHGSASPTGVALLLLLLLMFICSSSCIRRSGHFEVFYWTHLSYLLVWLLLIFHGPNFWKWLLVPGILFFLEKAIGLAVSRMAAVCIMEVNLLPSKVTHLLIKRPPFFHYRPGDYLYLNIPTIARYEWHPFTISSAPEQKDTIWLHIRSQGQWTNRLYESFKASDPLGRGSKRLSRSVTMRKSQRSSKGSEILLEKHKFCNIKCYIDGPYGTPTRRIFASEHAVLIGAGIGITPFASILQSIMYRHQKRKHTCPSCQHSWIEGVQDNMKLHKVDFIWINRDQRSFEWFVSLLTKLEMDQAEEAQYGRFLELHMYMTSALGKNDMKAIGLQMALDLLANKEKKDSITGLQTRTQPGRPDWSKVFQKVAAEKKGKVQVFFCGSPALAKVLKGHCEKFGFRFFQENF

Consider `N[C@@H](Cc1ccccc1)C(=O)NCc1cn(Cc2ccccc2)nn1`, for which the composite z-score in [1] was -0.0432; in assay [6], 0.0584; in assay [7], 0.0464; in the assay with Torsin-1A (Homo sapiens) [8], 1.14; in the assay with Torsin-1A (Homo sapiens) [9], 0.186; in assay [10], 0.822. Further, the composite z-score in assay [12] is 0.397. Further, the z-score in [2] is 0.609 (inactive); in assay [3], 0.391 (inactive); in assay [4], 0.381 (inactive); in assay [5], -0.644 (inactive); in [11], 0.676 (inactive); in assay [13] it was -0.39 (inactive). Besides, the z-score in assay [14] was 0.262 (inactive); in assay [15] it was -0.0107 (inactive); in assay [16] it was -0.0074 (inactive); in assay [17] it was 0.0064; in assay [18] it was 0.64 (inactive); in assay [19], 0.359 (inactive). Besides, the z-score in assay [20] was 0.255.

As for `[N-]=[N+]=NCc1ccccc1[C@@H]1OC(c2ccc(OCCCO)cc2)=N[C@]1(CCS(=O)(=O)c1ccccc1)C(=O)O`, the composite z-score in assay [1] is 0.132; in assay [6], 0.659; in assay [7], -0.0589; with Torsin-1A (Homo sapiens) [8] it was 0.134; with Torsin-1A (Homo sapiens) [9] it was 1.09; in [10] it was -1.42. This compound also had a composite z-score in assay [12] of 0.186. Further, the z-score was 0.0514 (inactive) in assay [2]; -0.127 (inactive) in assay [3]; 1.06 (inactive) in assay [4]; -0.0084 (inactive) in assay [5]; -0.0791 (inactive) in assay [11]; 18.8 (active) in [13]. Further, the z-score in assay [14] is 4.31 (inactive); in [15], 0.296 (inactive); in assay [16] it was 0.716 (inactive); in assay [17], -0.0381; in assay [18], 1.19 (inactive); in [19], 1.33 (inactive). In assay [20], this compound came in with a z-score of 2.11.

In the case of `CCOC(=O)C[C@H]1[C@H](OC(=O)c2cc3ccccc3oc2=O)[C@@H](NC(=O)c2ccccc2)c2cc(OCCCO)ccc2N1C(=O)c1ccccc1`, the composite z-score in assay [1] was 0.315; in assay [6] it was 0.289; in [7], -0.113; with Torsin-1A (Homo sapiens) [8] it was 0.575; with Torsin-1A (Homo sapiens) [9], 0.347; in assay [10], 0.696. Also, in [12], the composite z-score turned out to be 0.158. In addition, the z-score in assay [2] was -2.83 (inactive); in assay [3], 0.311 (inactive); in assay [4], 3.75 (inactive); in assay [5], -0.0599 (inactive); in assay [11], 0.0768 (inactive); in assay [13] it was 0.609 (inactive). In addition, the z-score in assay [14] is -1.44 (inactive); in assay [15], -0.35 (inactive); in assay [16], -2.88 (inactive); in assay [17], 0.312; in assay [18], -0.423 (inactive); in [19] it was -1.07 (inactive). Further, the z-score in assay [20] was -0.713.

For `C=CC[C@@H](OC(=O)Nc1ccc(OC)cc1)c1ccc(O)c(F)c1`, the composite z-score was -0.115 in assay [1]; -0.716 in assay [6]; -0.106 in assay [7]; -0.0579 with Torsin-1A (Homo sapiens) [8]; 0.327 with Torsin-1A (Homo sapiens) [9]; 0.174 in [10]. Moreover, in assay [12], the composite z-score amounted to 0.109. For the same compound, the z-score was -4.67 (inactive) in assay [2]; -0.933 (inactive) in assay [3]; 2.26 (inactive) in [4]; 10.1 (active) in assay [5]; 0.111 (inactive) in assay [11]; 2.93 (inactive) in [13]. In addition, the z-score in assay [14] was -0.0384 (inactive); in assay [15], -1.12 (inactive); in assay [16] it was -0.113 (inactive); in assay [17], -0.386; in [18], -6 (inactive); in assay [19], -2.91 (inactive). In [20], this compound had a z-score of -3.48.

`C=C[C@@H](OC)[C@H](OC(=O)Nc1ccc(OC)cc1)c1ccc(O)c(F)c1`: the composite z-score was -0.182 in assay [1]; -0.938 in [6]; -0.197 in assay [7]; 0.281 with Torsin-1A (Homo sapiens) [8]; -0.278 in the assay with Torsin-1A (Homo sapiens) [9]; 1.96 in [10]. For the same compound, the composite z-score in [12] was found to be 0.0774. Further, the z-score is -2.63 (inactive) in assay [2]; -0.238 (inactive) in assay [3]; 2.21 (inactive) in [4]; 1.53 (inactive) in assay [5]; 0.308 (inactive) in [11]; 3.98 (inactive) in assay [13]. The z-score in assay [14] was 0.517 (inactive); in [15], 0.241 (inactive); in assay [16], 0.475 (inactive); in assay [17], -0.012; in [18], -1.79 (inactive); in assay [19], 0.787 (inactive). In assay [20], this compound returned a z-score of 3.63.

Take `COC(=O)[C@@]1(Cc2ccccc2)[C@H]2c3cc(C(=O)N(C)C)n(Cc4ccc(C)o4)c3C[C@H]2CN1C(=O)c1ccccc1`: the composite z-score in [1] is 1.28; in [6], 2.31; in [7], 1.44; with Torsin-1A (Homo sapiens) [8] it was 0.125; with Torsin-1A (Homo sapiens) [9], 0.751; in assay [10], 0.406. Also, in assay [12], the composite z-score was determined as 1.25. Further, the z-score was -4.01 (inactive) in assay [2]; -0.142 (inactive) in assay [3]; -0.185 (inactive) in assay [4]; 0.2 (inactive) in [5]; -1.91 (inactive) in assay [11]; 2.55 (inactive) in [13]. The z-score in assay [14] was -0.381 (inactive); in assay [15], 0.541 (inactive); in [16], -1.54 (inactive); in [17], 1.97; in [18] it was -3.27 (inactive); in assay [19], -2.44 (inactive). The z-score in [20] is -4.77.

For the compound `CCCCN1CC=CC23O[C@@H]4/C=C\CCC(C)OC(=O)C4[C@H]2C(=O)N(CCCO)[C@@H]3C1=O` (stereo not given in full), the composite z-score in [1] was -0.636; in assay [6] it was -0.774; in assay [7], -0.247; with Torsin-1A (Homo sapiens) [8], -1.54; with Torsin-1A (Homo sapiens) [9] it was -1.15; in assay [10], -0.36. The compound also had a composite z-score in assay [12] of 0.0494. Further, the z-score was -0.183 (inactive) in assay [2]; 1.21 (inactive) in [3]; 0.0605 (inactive) in assay [4]; 0.0507 (inactive) in assay [5]; 0.323 (inactive) in [11]; 0.591 (inactive) in assay [13]. For the same compound, the z-score was -0.0611 (inactive) in assay [14]; -0.23 (inactive) in assay [15]; 0.408 (inactive) in assay [16]; -0.118 in assay [17]; 1.1 (inactive) in assay [18]; -1.84 (inactive) in [19]. The same compound gave a z-score in [20] of 0.861.

Turning to `O=C1N(Cc2ccccc2)c2ccccc2C[C@]12N=C(c1ccc(OCCCO)cc1)O[C@@H]2c1ccccc1`, the composite z-score was 0.0361 in assay [1]; 0.0469 in assay [6]; -0.0221 in [7]; -0.569 with Torsin-1A (Homo sapiens) [8]; 0.812 in the assay with Torsin-1A (Homo sapiens) [9]; 0.837 in [10]. The compound further showed a composite z-score in [12] of -0.0968. The z-score in assay [2] was -4.72 (inactive); in assay [3], -0.126 (inactive); in [4] it was 1.75 (inactive); in [5], -1.08 (inactive); in assay [11] it was -0.522 (inactive); in assay [13], 24.8 (active). The z-score was 15.7 (active) in assay [14]; 1.41 (inactive) in [15]; 2.71 (inactive) in assay [16]; -0.027 in assay [17]; -0.73 (inactive) in assay [18]; 0.472 (inactive) in assay [19]. For the same compound, the z-score in assay [20] was 0.0935.

Source of the values: PubChem BioAssay.
